From PubChem BioAssay
The sample as a whole holds a higher share of hits than the screen did.
DT40 TDP1 no CPT: qHTS for Inhibitors of human tyrosyl-DNA phosphodiesterase 1 (TDP1): qHTS in cells in absence of CPT. Potency, µM (doses to about 46.2 µM), without a hit: at the highest dose activity change, negative = growth inhibition, most hits filed as inhibitors. 15% of 420,000 active. DT40 Tdp1-/- hTDP1 cells, no CPT, ATP luminescence, 48 h. AID 686978, 2013; note: potency is the fitted concentration of half-maximal effect; nearly all actives have a fitted effect of over 55% in size
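No-CPT arm: Tdp1-/-;hTDP1 DT40 cells (400/well) plus compounds, incubated ≥48 hr at 37 °C. Readout CellTiter-Glo luminescence.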
HT1080-NT tox: kills 2HG-producing HT-1080-NT fibrosarcoma cells; 1.6% of 360,000 active; AID 686970; HT-1080-NT fibrosarcoma viability, CellTiter-Glo ATP luminescence, 48 h; Potency, µM (doses to about 46.1 µM), inactives show top-dose activity, negative = less viability, usual class: cytotoxic;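 note: NT is the 2HG producing partner of a matched IDH1 knockdown line; potency is the fitted concentration of half-maximal effect; 0% = DMSO-treated cells and -100% = media-only wells without cells; nearly all actives have a fitted effect of over 55% in size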
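HT-1080-NT fibrosarcoma cells (2HG-overproducing), 750 cells/well in RPMI with 5% FBS, dosed after 2 h and incubated 48 h at 37C. CellTiter-Glo luminescence normalized to DMSO and no-cell wells; concentration-response curves fitted and classed.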
HT1080 IDH1KD tx: toxicity to HT-1080 IDH1 knockdown cells (counter line). HT-1080 IDH1 knockdown viability, ATP luminescence, 48 h. Potency, µM (titrated, usually from 46.1 µM), without a hit: at the top dose activity, negative = toxicity, most hits filed as cytotoxic. 2% of 360,000 active. AID 686971;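 note: potency is the fitted concentration of half-maximal effect; 0% = DMSO wells and -100% = cell-free medium wells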
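HT-1080-IDH1KD cells (IDH1 knocked down), 750/well in RPMI with 5% FBS, treated with compound 48 h at 37 degrees C. Viability by CellTiter-Glo luminescence, normalised to DMSO and no-cell wells; concentration-response curves classed.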
IL1B secr inh: inflammasome signaling inhibition, IL-1 beta readout. THP-1 LPS/ATP IL-1B secretion, AlphaLISA, 16 h; active compounds read low. activity change, % at 57.5 µM. 4.7% of 360,000 active. AID 743279; in the data active = activity change below about -50%; inconclusive = mostly about -30% to -49%
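Secreted IL-1B measured by AlphaLISA bead assay after 16 h compound exposure of THP-1 cells; compounds (final up to 57.5 uM) added 1 h before LPS (250 ng/mL) and ATP (1.25 mM) stimulation; lower signal means less secretion.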
DT40 TDP1 CPT: growth inhibition of DT40 Tdp1-/-;hTDP1 cells with camptothecin (screen for TDP1 inhibitors); chicken DT40 Tdp1-/-;hTDP1 cells + 20 nM CPT, ATP luminescence, 48 h; Potency, µM (highest dose often 46.2 µM), for inactives: top-dose activity change, negative = growth inhibition, hits mostly inhibitors; 12% of 420,000 active; AID 686979; note: potency is the fitted concentration of half-maximal effect; nearly all actives have a fitted effect of over 55% in size
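Chicken DT40 Tdp1-/- cells stably complemented with human TDP1 were seeded at 400 cells/well in medium containing 20 nM camptothecin, exposed to pin-transferred compounds, and grown at 37 °C for at least 48 hr. Viability was read as ATP luminescence.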
12-LOX inh: ALOX12 (human) lipoxygenase inhibition | AID 1671190 | Potency, µM (highest dose often 108 µM), for the others: at the top dose activity change, negative = inhibition, hits mostly inhibitors | P18054 | purified 12hLO, xylenol orange hydroperoxide absorbance | 1.1% of 580,000 active; note: potency is the fitted concentration of half-maximal effect
Target sequence (P18054 whole entry, looked up): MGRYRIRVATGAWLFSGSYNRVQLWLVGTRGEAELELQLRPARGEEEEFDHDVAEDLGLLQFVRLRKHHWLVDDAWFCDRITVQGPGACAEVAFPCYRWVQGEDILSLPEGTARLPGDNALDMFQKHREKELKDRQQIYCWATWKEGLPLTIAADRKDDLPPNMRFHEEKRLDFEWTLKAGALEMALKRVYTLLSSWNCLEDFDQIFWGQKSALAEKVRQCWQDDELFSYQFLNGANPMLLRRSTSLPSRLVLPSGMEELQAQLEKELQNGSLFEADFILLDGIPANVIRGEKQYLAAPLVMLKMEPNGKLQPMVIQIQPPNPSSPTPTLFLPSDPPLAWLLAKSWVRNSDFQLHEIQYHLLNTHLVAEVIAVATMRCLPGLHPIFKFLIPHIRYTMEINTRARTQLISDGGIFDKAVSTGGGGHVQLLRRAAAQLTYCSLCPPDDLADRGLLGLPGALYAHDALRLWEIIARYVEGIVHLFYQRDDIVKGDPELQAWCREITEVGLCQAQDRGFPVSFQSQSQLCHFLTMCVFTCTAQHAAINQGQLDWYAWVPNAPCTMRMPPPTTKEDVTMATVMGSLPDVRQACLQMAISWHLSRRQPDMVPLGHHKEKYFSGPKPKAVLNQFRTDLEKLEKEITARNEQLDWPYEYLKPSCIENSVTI
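Purified human 12hLO (150 nM final) in 25 mM Hepes, 0.01% Triton X-100, pH 7.0 was preincubated 15 min at room temperature with compound. Then 40 uM arachidonic acid was added, 30 min. Hydroperoxide was read by Fe-XO absorbance ratio 573/405 nm.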
Numbers without * were called inactive; ? = inconclusive; . = no result shown; ! = not confirmed by another sample; [ ] = another dose, or the depositor's remark. Unless noted, calls come from the whole dose curve; as a rule, active = well fitted curve in the direction sought with a large enough effect; inconclusive = small, poorly fitted or top-dose-only effect, or another doubt; inactive = no such curve, though single readings can be large; an effect the other way counts as inactive or inconclusive. Unless noted, % is set by controls: 0 for no effect and ±100 for the full control effect.

SMILES	DT40 TDP1 no CPT	HT1080-NT tox	HT1080 IDH1KD tx	IL1B secr inh	DT40 TDP1 CPT	12-LOX inh
O=C1C(=O)N(CCS(=O)(=O)c2ccccc2)c2ccc(F)cc21	?	-4%	-22%	3	21µM*	-18%
COc1ccc(NC(=O)Cn2ncc3ccc(OC)c(OC)c3c2=O)cc1Cl	.	.	.	.	.	19%
Cc1ccc(NC(=O)CN(C)Cc2c(O)ccc3ccccc23)cc1	?	-9%	-1%	-101*	-7%	?
COc1ccc(/C=C/CN2CCC(CO)(Cc3ccccc3Cl)CC2)cc1	15µM*	23µM*	23µM*	-79*	?	?
CCOCCOc1nc(C)cc(C)c1S(=O)(=O)c1ccccc1C	?	-5%	-1%	-3	-4%	-13%
Cc1ccc(CC(=O)N(Cc2nc(-c3ccc(C)cc3)no2)C(C)C)cc1	23µM*	.	.	.	?	?
COc1ccccc1C(OC(=O)c1cccs1)C(=O)NCC1CCCO1 (stereo unspecified)	-16%	1%	-8%	6	-8%	19%
Cc1ccc(NC(=O)c2cnc(SCC(=O)NCC3CCCO3)n(C)c2=O)cc1C (stereo unspecified)	23µM*	15%	10%	-98*	21µM*	10%
COC(=O)C1=C(C)N=C2SC=C(CC(=O)NCC3CCCO3)N2C1c1cccc(OC)c1 (stereo unspecified)	.	.	.	.	.	38%
Cc1ccccc1-c1ccc2ncnc(N3CCN(C)CC3)c2c1	16µM*	.	.	.	?	-7%
CCCN(CC(=O)Nc1ccccc1OC)C(=O)C1CCCC1	21µM*	-3%	-1%	4	?	27%
COc1ccc(CN2C(=O)CN(C3CCCCCC3)C(=O)C2c2ccc(F)cc2)cc1 (stereo unspecified)	?	12%	4%	-14	?	7%
Cc1ccc(CNC(=O)c2c(O)nc3ccccn3c2=O)cc1	29µM*	.	.	.	?	?
CC(C)(C)C(=O)N1CCN(c2ncnc3scc(-c4ccccc4)c23)CC1	?	-23%	?	-56*	?	0%
COc1cc(/C=C/C(=O)N2CCCC2)cc(OC)c1OC	3%	10%	8%	0	9%	-14%
Cn1cc(/C=N\NC(=O)C2COc3ccccc3O2)c2ccccc21 (stereo unspecified)	.	.	.	.	.	21%
Cc1c(Cl)cccc1-c1ccc(C(=O)Nc2ccc(F)cc2)o1	9.2µM*	.	.	.	12µM*	-13%
COc1ccc(OC)c(NC(=O)c2ccc(OCC(=O)N3CCOCC3)c(OC)c2)c1	?	12%	0%	-21	-29%	-18%
COCC(=O)NC[C@@H]1C=C(C)[C@H](CC(=O)NCc2ccc(F)cc2)C[C@H]1C(C)C	.	.	.	.	.	-13%[176 µM]
Brc1cccc(CNc2nc3ccccc3n2CCN2CCOCC2)c1	12µM*	-18%	-21%	-12	?	-6%
Cc1cccc(NC(=O)CSc2nc3c(c(=O)n2CCc2ccccc2)SCC3)c1	.	.	.	.	.	-3%
CCCCNC(=O)c1nc(-c2cc3ccccc3[nH]2)oc1-c1cccc(C(F)(F)F)c1	?	-1%	1%	-3	15µM*	-1%
CCOC(=O)Nc1ccc(NS(=O)(=O)c2ccc(F)cc2C)cc1	.	.	.	.	.	25µM*
Cn1c(N)c(C(=O)COC(=O)Cc2ccc(Cl)cc2)c(=O)n(C)c1=O	?	-1%	-3%	7	-26%	2%
CC(C)Oc1ccc2c(NC(=O)CCn3cncn3)nn(Cc3ccccc3)c2c1	.	.	.	.	.	30%
SMILES	DT40 TDP1 no CPT	HT1080-NT tox	HT1080 IDH1KD tx	IL1B secr inh	DT40 TDP1 CPT	12-LOX inh
COc1cc(NC(=O)Cn2c(C)cc3nc4n(c(=O)c32)CCCCC4)cc(OC)c1	.	.	.	.	.	23%
Cc1cccc2nc(-c3cccnc3)c(Nc3ccc(C(C)C)cc3)n12	16µM*	.	.	.	?	-25%
CC(C)NC(=O)c1nc2sccn2c1Br	.	.	.	.	.	16%[176 µM]
O=c1oc2cc(OCc3nn[nH]n3)ccc2cc1-c1ccc(F)cc1	.	.	.	.	.	-9%
CCc1ccc(CNC(=O)c2ccc(CN3C(=O)CCn4nccc43)cc2)cc1	.	.	.	.	.	-3%
Cc1cc(C(=O)Nc2cccc(S(=O)(=O)N3CCOCC3)c2)c2ccccc2n1	23µM*	-3%	0%	23	?	0%
COc1cc(CCC(N)c2cccc(O)c2)cc(OC)c1OC (stereo unspecified)	-6%	1%	17%	-1	13%	-1%
COc1ccc(Cl)cc1-c1cc(C(=O)NCc2ccc(F)cc2)[nH]n1	8.2µM*	-28%	?	-17	6.5µM*	-1%
COc1cc(-c2nc(C(=O)NC3CCCCC3)cc3c2[nH]c2ccccc23)cc(OC)c1OC	23µM*	-5%	-20%	?	16µM*	-1%
O=C(NCc1ccc(-c2nc3ccccc3s2)cc1)c1ccco1	-5%	9%	7%	-1	-13%	-19%
CCc1ccc(C(=O)Nc2cccc(C(C)=O)c2)cc1S(=O)(=O)N1CCOCC1	.	.	.	.	.	6%
Cc1ccc(C(=O)Nc2cc3c(cc2SCc2ccco2)n(C)c(=O)n3C)cc1	.	.	.	.	.	7.9µM*
C=CCN1C(=O)/C(=C2/Sc3ccc(OC)cc3N2C)SC1=Nc1ccccc1	?	2%	-2%	19	8.2µM*	0%
CCOC(=O)C1(Cc2cccc(F)c2)CCN(Cc2nc(CC)[nH]c2C)CC1	23µM*	?	-16%	-55*	?	2%
CC(NC(=O)Nc1ccc(Br)cc1)C(C)(C)C (stereo unspecified)	?	6%	0%	15	?	-1%
C=CCNC(=S)N/N=C/c1ccc(C)cc1C	5.2µM*	23µM*	16µM*	-10	5.2µM*	?
O=C(Nc1ccccc1Sc1ccccc1)c1cnn2c1NC(=C1CC1)C=C2C(F)F	?	.	.	.	16µM*	.
Cn1cc(-c2nc3cncnc3n(CCN)c2=O)c2ccccc21	16µM*	.	.	.	23µM*	10%
